Unmarked numbers belong to inactive results. Inconclusive results are not listed. Active and inactive are the calls of the source. Unless noted, the call rests on the fitted dose curve; in most records, active means well fitted curve in the direction sought with a large enough effect; inconclusive means small, poorly fitted or top-dose-only effect, or another doubt; inactive means no such curve, though single readings can be large; an effect the other way counts as inactive or inconclusive.

These results are taken from PubChem BioAssay (NCATS).

The nature of test [1]: Drug repurposing screens with cells derived from glioblastoma tumor samples (AID 1345199). Further: nearly all actives have a fitted effect of over 40% in size. Further: potency means the concentration at half of the fitted maximal effect. On activity, negative = cell killing: on the % scale 0 is the no-effect control and ±100 the full control effect. The following applies: GBM patient neurospheres viability, ATP luminescence, 48 h. Summed up: (§1)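 Four patient lines of CD133+ GBM neurospheres were screened at several concentrations; hits were retested in those lines plus three slower-growing GBM lines, using 48-hour treatment and ATP-based viability.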

The next test has as its system PA-1. The test can be described thus: Primary qHTS to identify gynecologic anti-cancer compounds using libraries of approved drugs and bioactive compounds (AID 1345084). Further: nearly all actives have a fitted effect of over 55% in size. Further: potency means the concentration at half of the fitted maximal effect. The following applies: Gynecologic cancer cell panel viability, ATPlite luminescence, 48 h; series mostly up to 57.5 µM. Summed up:
(§2)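 Luminescence from the ATPlite ATP-monitoring reagent indicates viable cell number; lower signal means cytotoxicity. Cells received compound 16 h after seeding and were exposed for 48 h across five concentrations.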

For a further test, the system named is Tov-21-G. The test is described as above. To be noted: Gynecologic cancer cell panel viability, ATPlite luminescence, 48 h; series mostly up to 57.5 µM. Summed up: as §2
(In ATP-based viability assays light output follows the ATP content of the culture.)

The subject of the next test is Tov112D. Described as above. The following applies: Gynecologic cancer cell panel viability, ATPlite luminescence, 48 h; series mostly up to 57.5 µM. Summed up: as §2
The subject of a further test is astro (control astrocytes). The test can be described thus: Drug repurposing screens with cells derived from glioblastoma tumor samples (AID 1345199). Further: nearly all actives have a fitted effect of over 40% in size. Further: potency means the concentration at half of the fitted maximal effect. On activity, negative = cell killing: on the % scale 0 is the no-effect control and ±100 the full control effect. To be noted: viability, ATP luminescence, 48 h; series mostly up to 45.9 µM. Summed up: as §1
Test [2] deals with Nuclear receptor subfamily 1 group I member 2 (Rattus norvegicus) (UniProt Q9R1A7). The test can be described thus: qHTS assay for small molecule activators of the rat pregnane X receptor (rPXR) signaling pathway (AID 651751; call rule not given here; further: 0% is about no effect). The following applies: rPXR reporter cells, luciferase (One-Glo), 24 h. On the technique in general: qHTS replaces the single test concentration by a dilution series.

Test [3] is described as follows: qHTS assay for small molecule activators of the human pregnane X receptor (PXR) signaling pathway (AID 720659; call rule not given here; further: 0% is about no effect). The following applies: DPX-2 HepG2 CYP3A4-luciferase, 24 h; series mostly up to 92.3 µM.
The next test concerns SKOV3. Nature of the test: Primary qHTS to identify gynecologic anti-cancer compounds using libraries of approved drugs and bioactive compounds (AID 1345084). Further: nearly all actives have a fitted effect of over 55% in size. Further: potency means the concentration at half of the fitted maximal effect. The following applies: Gynecologic cancer cell panel viability, ATPlite luminescence, 48 h; series mostly up to 57.5 µM. The method, boiled down: as §2
Setting [4] is: at 45.9 µM (top of the series), tumour line B.
Setting [5] is: at 46.1 µM (top of the series), tumour line C.
The mark [6] stands for this setting: at 45.9 µM (top of the series), tumour line D.
The mark [7] stands for this setting: at 46 µM (top of the series), tumour line A.

Chain of Nuclear receptor subfamily 1 group I member 2 (Rattus norvegicus) (Q9R1A7 whole entry, looked up): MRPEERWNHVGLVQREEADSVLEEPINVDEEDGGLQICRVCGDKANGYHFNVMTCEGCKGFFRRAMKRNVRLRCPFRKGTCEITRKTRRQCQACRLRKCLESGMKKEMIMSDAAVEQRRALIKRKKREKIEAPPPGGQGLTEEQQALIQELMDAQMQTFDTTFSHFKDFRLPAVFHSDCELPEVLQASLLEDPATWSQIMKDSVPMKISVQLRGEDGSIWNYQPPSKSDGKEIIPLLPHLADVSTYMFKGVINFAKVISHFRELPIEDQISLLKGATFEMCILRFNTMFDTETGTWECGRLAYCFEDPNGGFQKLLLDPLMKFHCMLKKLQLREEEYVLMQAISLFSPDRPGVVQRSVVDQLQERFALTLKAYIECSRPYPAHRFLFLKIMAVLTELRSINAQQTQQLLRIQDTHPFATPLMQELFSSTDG

For `CC(C)OC(=O)c1cc2c(OCC(O)CNC(C)(C)C)cccc2[nH]1` (stereo unspecified), in test [1] (setting [4]), the activity, negative = cell killing is -15.9%. Moreover, the Potency in test [1] (tumour line A) was 11.2 µM (active); in test [1] (tumour line D) it was 22.4 µM (active).
Regarding `CN1C(=O)c2ccccc2C1=O`, the Potency result with PA-1, with Tov-21-G, in the test with Tov112D and in the test on astro was “inactive” in each case. For the same molecule, the activity, negative = cell killing is -18.9% in test [1] (at 91.6 µM (top of the series), tumour line A); -9.87% in test [1] (at 91.6 µM (top of the series), tumour line B); -20.8% in test [1] (at 91.6 µM (top of the series), tumour line D); 6.36% in test [1] (at 99.2 µM (top of the series), tumour line C). Also, the max response in test [2] was 0.847%. The call in test [3] was inactive.
`CC(=O)N(CC(=O)N(C)C)c1ccccc1`: the Potency result in the test with SKOV3 and with Tov-21-G was “inactive” each time.
`CN1CCCN(C(c2ccccc2)c2ccc(Cl)cc2)CC1` (stereo unspecified): the Potency entry with PA-1 and in the test with Tov-21-G was “inactive” each time. Moreover, the Potency with Tov112D is 31.6 µM (active); in test [1] (tumour line A), 4.47 µM (active); in test [1] (tumour line B), 35.5 µM (active); in test [1] (tumour line D), 20 µM (active). The activity, negative = cell killing in test [1] (setting [5]) was -12.3%.
Consider `C[N+]1(CC2COC(c3ccccc3)(c3ccccc3)O2)CCCCC1` (stereo unspecified), for which the Potency entry in the test on PA-1, in the test with Tov-21-G, in the test on Tov112D and in the test with astro was “inactive” in each case. In addition, the activity, negative = cell killing was -10.9% in test [1] (setting [4]), -20.2% in test [1] (setting [6]) and -16.6% in test [1] (setting [5]).
In the case of `CCCCNc1ccc(C(=O)OCCN(CC)CC)cc1`, the Potency entry in the test on PA-1, in the test on Tov-21-G, with Tov112D and in the test with astro was “inactive” throughout. Besides, the activity, negative = cell killing in test [1] (setting [5]) was -27.5%. In addition, the Potency in test [1] (tumour line A) and in test [1] (tumour line D) was 14.1 µM (active) each time.
As to `O=C1NC(=O)/C(=C/c2ccc3c(c2)OC(F)(F)O3)S1`, the Potency result in the test on SKOV3, with Tov-21-G and in the test with Tov112D was “inactive” throughout.
With `CC(C(=O)O)c1ccc(/C=C2\CCCCC2=O)cc1` (stereo unspecified), the Potency entry with PA-1, in the test with Tov-21-G, in the test on Tov112D and in the test with astro was “inactive” in each case. In addition, the activity, negative = cell killing is -2.39% in test [1] (setting [4]), -17% in test [1] (setting [6]), -27.9% in test [1] (setting [7]) and 3.8% in test [1] (setting [5]).
Consider `CCCCCOc1ccc(C2SC(=O)NC2=O)cc1OCC` (stereo unspecified), for which the Potency result in the test with PA-1, in the test on Tov-21-G, in the test with Tov112D and in the test on astro was “inactive” each time. Moreover, the figures for the activity, negative = cell killing in test [1] (setting [4]), in test [1] (setting [6]) and in test [1] (setting [5]) were -6.4%, -4.3% and -14.2%, respectively.
As to `CC[C@@H]([C@H](C)O)n1ncn(-c2ccc(N3CCN(c4ccc(OC[C@@H]5CO[C@@](Cn6cncn6)(c6ccc(F)cc6F)C5)cc4)CC3)cc2)c1=O`, the Potency with SKOV3 is 15.8 µM (active).
Regarding `CCOC(=O)c1ccc(NC(=O)CN2CCCCC2)cc1`, the Potency entry in the test with PA-1, in the test with Tov-21-G, in the test with Tov112D and in the test on astro was “inactive” in each case.
Regarding `Cc1ccccc1C(=O)N1CC/C(=N\OS(=O)(=O)O)c2ccc(Cl)cc21`, the Potency entry in the test with PA-1, in the test with Tov-21-G, with Tov112D and with astro was “inactive” in each case. In addition, the activity, negative = cell killing in test [1] (setting [4]) is -4.66%; in test [1] (setting [6]), -7.25%; in test [1] (setting [7]), -14.2%; in test [1] (setting [5]), 2.94%.
Turning to `COc1ccccc1OCC1CNC(=O)O1` (stereo unspecified), the Potency result in the test on PA-1, in the test on Tov-21-G, in the test on Tov112D and in the test with astro was “inactive” each time. The activity, negative = cell killing is -0.636% in test [1] (setting [4]), -0.575% in test [1] (setting [6]), -28.8% in test [1] (setting [7]) and 4.79% in test [1] (setting [5]).
As to `CCC(C(=O)NC(=O)NC(C)=O)c1ccccc1` (stereo unspecified), the Potency entry in the test with PA-1, with Tov-21-G, in the test with Tov112D and with astro was “inactive” in each case. Also, the activity, negative = cell killing in test [1] (setting [4]) was -11.4%; in test [1] (setting [6]), -13.3%; in test [1] (setting [7]), -27.9%; in test [1] (setting [5]), -4.25%.
As for `CCCc1c2oc(C(=O)O)cc(=O)c2cc2c(=O)cc(C(=O)O)n(CC)c12`, the Potency result with PA-1, with Tov-21-G, in the test on Tov112D and with astro was “inactive” throughout. The activity, negative = cell killing in test [1] (setting [4]) is -3.36%; in test [1] (setting [6]), -8.4%; in test [1] (setting [7]), -11%; in test [1] (setting [5]), -12.7%.
